Screens as filed in PubChem BioAssay.
Sampled rows, rich in hits. Any-hit rate of the full collection: about 12%.
G9a inh: inhibitors of human histone lysine methyltransferase G9a; Q96KQ7; G9a H3K9 monomethylation, AlphaScreen, 2 h; Potency, µM (top dose mostly 102 µM), for inactives: at the top dose activity, negative = inhibition, usual class: inhibitors; actives 8.8% (n = 350,000); AID 504332; further: on the % scale 0 is the no-effect control and ±100 the full control effect; nearly all actives have a fitted effect of over 75% in size
Target sequence (Q96KQ7 913-1193 limits assumed): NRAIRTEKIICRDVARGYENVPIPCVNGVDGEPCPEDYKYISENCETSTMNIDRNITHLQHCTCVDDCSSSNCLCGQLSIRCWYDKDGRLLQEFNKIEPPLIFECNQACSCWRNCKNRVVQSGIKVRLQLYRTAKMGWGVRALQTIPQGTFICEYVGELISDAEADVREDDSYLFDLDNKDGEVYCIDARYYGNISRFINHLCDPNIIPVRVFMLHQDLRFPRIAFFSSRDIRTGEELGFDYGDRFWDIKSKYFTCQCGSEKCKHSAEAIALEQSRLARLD
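G9a (20 nM) was preincubated 15 min with compound, then reacted 2 h at room temperature with 500 nM biotin-H3K9 peptide and 20 µM SAM. Monomethyl-H3K9 detected by AlphaScreen using anti-H3K9me1 antibody.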
HP1b chromo inh: blocks HP1-beta chromodomain binding to methylated histone tails | Potency, µM (highest dose often 114 µM), for inactives: at the highest dose activity change, negative = inhibition, most hits filed as inhibitors | actives 0.56% (n = 390,000) | AlphaScreen HP1-beta / biotin-H3K9me3 peptide binding; further: nearly all actives have a fitted effect of over 70% in size
Target sequence (P83916 whole entry, looked up): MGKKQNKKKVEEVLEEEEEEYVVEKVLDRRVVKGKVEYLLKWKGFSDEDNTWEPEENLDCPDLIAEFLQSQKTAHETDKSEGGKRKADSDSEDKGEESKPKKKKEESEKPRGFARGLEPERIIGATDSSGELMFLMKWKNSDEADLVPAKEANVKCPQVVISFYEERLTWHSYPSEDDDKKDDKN
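Compound inhibition of the preformed complex between 50 nM HP1-beta and 50 nM biotinylated H3K9me3 peptide was read by AlphaScreen. Buffer was PBS pH 7.4 with 0.01% Tween-20. Incubations ran 30 min at room temperature, with 10 ug/mL donor/acceptor beads.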
JMJD2A Tudor: blocks the human JMJD2A Tudor domain; AlphaScreen JMJD2A-Tudor / H3K4me3 peptide binding; O75164; actives 4.4% (n = 390,000); Potency, µM (highest dose often 114 µM), for the others: top-dose activity change, negative = inhibition, hits mostly inhibitors; further: on the % scale 0 is the no-effect control and ±100 the full control effect; nearly all actives have a fitted effect of over 50% in size
BAZ2B inh: BAZ2B (human) inhibition. actives 4.4% (n = 360,000). AlphaScreen BAZ2B-H3K14Ac peptide displacement. Q9UIF8. Potency, µM (titrated, usually from 114 µM), inactives show at the highest dose activity change, negative = inhibition, most hits filed as inhibitors; further: on the % scale 0 is the no-effect control and ±100 the full control effect; nearly all actives have a fitted effect of over 60% in size
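AlphaScreen luminescence quantifies BAZ2B engagement of H3K14Ac peptide; the protein and biotinylated peptide are both at 50 nM final, buffer PBS pH 7.4 with 0.01% Tween-20, all steps at room temperature.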
L3MBTL1 block: blocks human L3MBTL1. Q9Y468. AlphaScreen L3MBTL1–H3K9me1 peptide binding. Potency, µM (titrated, usually from 57.1 µM), inactives show top-dose activity, negative = inhibition, usual class: inhibitors. actives 0.66% (n = 230,000). AID 485360; further: on the % scale 0 is the no-effect control and ±100 the full control effect; nearly all actives have a fitted effect of over 60% in size
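First, the protein-peptide complex forms for 30 min at room temperature (L3MBTL1 50 nM, biotinylated H3K9me1 peptide 75 nM). Next, compounds are pin-transferred and incubated 30 min. Finally, AlphaScreen beads are added and read after 30 min.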
Sfp PPTase inh: Sfp phosphopantetheinyl transferase inhibition; actives 3.5% (n = 310,000); Biochemical Sfp PPTase activity, qHTS; AID 1490; Potency, µM, for the others: largest response in the series, negative = inhibition, hits mostly inhibitors; Q9F4F7;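 further: the enzyme is Sfp with the accession as filed and its product quenches rhodamine fluorescence; 0% = enzyme reaction without inhibitor and -100% = no enzyme wells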
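Fluorescence-quenching assay with 15 nM Sfp, 5 uM rhodamine-CoA and 12.5 uM BHQ-2-labelled ybbR peptide in pH 7.6 Hepes/MgCl2 buffer. Enzyme was pre-incubated with compound for 15 min at room temperature. Rate was taken from the 30-min fluorescence change (525/598 nm).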
* = called active by the depositor; [ ] = another dose, or the depositor's remark. The call rests on the fitted dose curve; in most records, active means well fitted curve in the direction sought with a large enough effect; inconclusive means small, poorly fitted or top-dose-only effect, or another doubt; inactive means no such curve, though single readings can be large; an effect the other way counts as inactive or inconclusive. Potency means the concentration at half of the fitted maximal effect.

How did Cc1nn(C(C)C(=O)Nc2ccc3c(c2)OCO3)c(C)c1[N+](=O)[O-] (stereo not given) do in these assays?
HP1b chromo inh: 9%; JMJD2A Tudor: inconclusive; BAZ2B inh: inconclusive; L3MBTL1 block: -13%; Sfp PPTase inh: 7%

How did CCN(CC)S(=O)(=O)c1ccc(N2CCOCC2)c(NC(=O)c2ccc(N3CCCC3=O)cc2)c1 do in these assays?
G9a inh: 50µM*; HP1b chromo inh: 16%; JMJD2A Tudor: -14%; BAZ2B inh: -1%; L3MBTL1 block: -6%

Results for COC(=O)C1=C(C)N(Cc2ccc(C)cc2)C(=O)/C1=C\c1cc(OC)c(OC)c(OC)c1 ?
G9a inh: 25µM*; HP1b chromo inh: -22%; JMJD2A Tudor: 11µM*; BAZ2B inh: 40µM*; L3MBTL1 block: -3%; Sfp PPTase inh: -16%

What do the screens show for `Cc1nn(-c2ccccc2)cc1C(c1c(N)[nH]c(=S)[nH]c1=O)c1c(N)[nH]c(=S)[nH]c1=O`?
G9a inh: 32µM*; HP1b chromo inh: 14%; JMJD2A Tudor: -15%[11.4 µM]; BAZ2B inh: -36%; L3MBTL1 block: -17%; Sfp PPTase inh: 22µM*

How did O=C(COC(=O)/C=C/c1ccc([N+](=O)[O-])cc1)Nc1ccc2[nH]c(=O)[nH]c2c1 do in these assays?
G9a inh: 50µM*; HP1b chromo inh: 9%; JMJD2A Tudor: -14%; BAZ2B inh: 5%; L3MBTL1 block: -3%

Results for COc1cc(NC(=O)c2cc3ccccn3n2)cc(OC)c1OC ?
G9a inh: 0%[59 µM]; HP1b chromo inh: -8%; JMJD2A Tudor: -27%; BAZ2B inh: -5%

How did O=S(=O)(c1ccccc1)N1CCN(S(=O)(=O)c2ccccc2)CC1 do in these assays?
HP1b chromo inh: 12%; JMJD2A Tudor: -4%

Results for N#CCSc1n[nH]c2nc3c(c(=O)n12)C1(CCCCC1)Cc1ccccc1-3 ?
HP1b chromo inh: 54%; JMJD2A Tudor: 15%; BAZ2B inh: -2%; Sfp PPTase inh: 50µM*

Results for Nc1c(/C=C2/C=CC(=O)C(O)=C2)c(=O)nc2sc(CC(=O)N3CCCC3)nn12 ?
G9a inh: 35µM*; HP1b chromo inh: inconclusive; JMJD2A Tudor: 25µM*; BAZ2B inh: 20µM*; Sfp PPTase inh: -28%

Results for COc1cc(F)c(S(=O)(=O)N2CCN(S(=O)(=O)c3ccc4c(c3)OCCO4)CC2)c(F)c1 ?
JMJD2A Tudor: -7%

Results for O=[S+]1([O-])N=C(Oc2cccnc2)c2ccccc21 ?
JMJD2A Tudor: 2%

Results for CCN(CC)CCSc1nc2ccccc2n1Cc1ccccc1 ?
G9a inh: inconclusive; HP1b chromo inh: 52%; JMJD2A Tudor: -11%; BAZ2B inh: -38%; L3MBTL1 block: -15%; Sfp PPTase inh: -11%

How did CC1=NN(c2ccc(C)c(C)c2)C(=O)/C1=C/c1ccc2c(c1)n(C)c(=O)n2C do in these assays?
G9a inh: 7.1µM*; HP1b chromo inh: 2%; JMJD2A Tudor: -19%; BAZ2B inh: inconclusive; L3MBTL1 block: -9%; Sfp PPTase inh: 7%

Results for CCOC1(OCC)N=C(N)C2(C#N)C(c3ccc(NC(C)=O)cc3)C12C#N (stereo not given) ?
G9a inh: 50µM*; HP1b chromo inh: 12%; JMJD2A Tudor: inconclusive; BAZ2B inh: 79µM*; L3MBTL1 block: -7%; Sfp PPTase inh: 19%

How did O=C(O)c1ccc(N/N=C/c2ccc(OC(=O)c3ccccc3Cl)cc2)cc1 do in these assays?
G9a inh: 2%[59 µM]; HP1b chromo inh: inconclusive; JMJD2A Tudor: inconclusive; BAZ2B inh: 89µM*; L3MBTL1 block: -14%; Sfp PPTase inh: -7%
